# Several values for one entry are separate records, joined by “and”; a condition that tells them apart may be missing. Equal entries are not always repeated. The panel holds about 83,000 compounds, 20% with a hit somewhere; the sample as a whole holds those more often.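 96-well plates, one dose, 48 hours. Percent growth reported; active if below 10.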 Activity calls are given as the source filed them.
# System: OVCAR-4 ovarian
# Assay: NCI-60 one-dose screen, 48 h (100 = growth as untreated, 0 = no growth, -100 = all killed)
# Conditions: 0.005 µM
# Method: Growth inhibition of the OVCAR-4 human tumor cell line is measured as a screen for anti-cancer activity. Cells are grown in 96 well plates and exposed to the test compound for 48 hours. Compounds are tested at a single concentration, which is 10^-5 M for most compounds. The reported endpoint is percent growth (GI% or GIPRCNT), where numbers from 0 - 100% represent growth inhibition, and numbers from -100% - 0 represent cell death. For example, a value of 40 represents 60% growth inhibition. A value of 0 means no net growth occurred over the course of the experiment. A value of -40 indicates 40% of cells at the beginning of the experiment died by the end of the experiment. A value of -100 means all cells are dead at the end of the experiment.
# NCI-60 Human Tumor Cell Lines Screen was performed using the standard one-dose NCI protocol, which is described in more detail at https://dtp.cancer.gov/discovery_development/nci-60/default.htm.
# Compounds with GIPRCNT values below 10 were considered active. Activity score was based on GIPRCNT using the following formula: […]
# Score is 0 for GIPRCNT values of 100 or above, 50 for GIPRCNT values of 0, and 100 for GIPRCNT values of -100.
row,SMILES,growth
1,CN(C)CCNc1ncc(F)c(-c2cnc3cc(-c4cnn(C)c4)ccn23)n1,105% (inactive)

# Same assay, conditions: 10 µM unless noted
row,SMILES,growth
1,C/C=C(\C)C(=O)N[C@H]1CC[C@]2(C)C3CC[C@@]4(C)C(CC[C@@H]4C(C)N(C)C)C3CCC2[C@H]1OC(C)=O (stereo not given in full),-23.3% (active)
2,O=C(N=Nc1c(O)[nH]c2ccccc12)Nc1ccccc1Cl,71% (inactive)
3,COc1ccc(NC(=O)Nc2ccccc2CNc2nc(Nc3ccc(OCCN4CCCC4)cc3)ncc2Cl)cc1,-74.3% (active)
4,CC(C)=CCc1cc(O)c(O)c2oc3cc(O)cc(O)c3c(=O)c12,62.5% (inactive)
5,CC1=C2[C@@H](CC1)[C@]1(C)O[C@@](C(C)C)(C[C@H]1OC(=O)CO)[C@H]2OC(=O)C1CC1c1ccccc1 (stereo not given in full),102% (inactive)
6,CN1CCN(C(=O)OCc2nc3c(N4CCOCC4)nc(Cl)nc3n2C)CC1,-39.5% (active)
7,O=C(Nc1ncc(Cc2cccc(C(F)(F)F)c2)s1)c1ccc2c(c1)OCCO2,37.1% (inactive)
8,COC(=O)c1nc(-c2ccccc2)oc1S(=O)(=O)N(C)CCO,77.4% (inactive)
9,C#Cc1cc(C(=O)Nc2ccc(CN3CCN(C)CC3)c(C(F)(F)F)c2)ccc1C,72.3% (inactive)
10,COc1ccc(-c2cc(-c3cccc(Cl)c3)c(C#N)c(=O)[nH]2)c(OC)c1,91.8% (inactive)
11,CCOC(=O)c1nnn(Cc2cc(=O)oc3c2ccc2ccccc23)c1C,97.6% (inactive)
12,CN(Cc1ccccc1)c1nc(Cl)c(C2CC(c3ccc4c(c3)OCO4)=NN2c2cc(Cl)cc(Cl)c2)s1 (stereo not given),90.1% (inactive)
13,[2H]C([2H])([2H])Oc1cc(F)ccc1/C=C/C(=O)/C=C(/C=C/c1ccc(F)cc1OC([2H])([2H])[2H])OB(F)F,17.5% (inactive)
14,O=C(Nc1ccc(Cl)c(Cl)c1)Nc1ccc(Cl)c(Cl)c1,-86.4% (active)
15,CN1CCN(Cc2ccc(NC(=O)c3cccc(C#Cc4c(N)ncc5ccc(F)cc45)c3)cc2C(F)(F)F)CC1,-47.6% (active)
16,CC1=CC=C(NC(=O)/C=C/c2ccccc2)CC1Nc1nccc(-c2cccnc2)n1 (stereo not given),70% (inactive)
17,Nc1[nH]nc(Nc2ccccc2)c1-c1nc2ccccc2s1,29.5% (inactive)
18,CCOc1ccc(N2C(N)=NC(N)=NC2(C)C)cc1,42.4% (inactive) and 108% (inactive)
19,Nc1nc2c(s1)CCc1cn(S(=O)(=O)c3ccccc3)cc1-2,87.5% (inactive)

row,SMILES,growth
1,C=C1CCC2C3(C)COC(c4ccc(NC(C)=O)cc4)OC3CCC2(C)C1C/C=C1/C(=O)OCC1O (stereo not given),23.7% (inactive)
2,O=c1c2c([nH]c3ccccc13)CCCC2,100% (inactive) and 68.5% (inactive)
3,CCOC(=O)c1c(-c2ccc(C)cc2)c(C#N)c(=O)n(-c2cccc(C(F)(F)F)c2)c1N,106% (inactive)
4,CCOC(=O)C(=Cc1ccc(C#N)cc1)C(=O)OCC,53.9% (inactive)
5,Cc1cnc(C(=O)NNc2nc3sc4c(c3c(=O)[nH]2)C(C)CCC4)cn1 (stereo not given),22.1% (inactive)
6,O=C1/C(=C/c2ccc(-c3ccccc3C(F)(F)F)o2)SC(=S)N1CCc1ccc(O)cc1,44.8% (inactive)
7,O=C(NCc1cccnc1)/C(=C\c1ccc(Br)cc1)S(=O)(=O)c1ccccc1,0.235% (active)
8,CC/C(=C(/c1ccc(Cl)cc1)c1ccc(OCCN2CCOCC2)cc1)c1ccccc1,100% (inactive)
9,O=C(/C=C/c1cccs1)Nc1ncc(Cc2ccc(Cl)c(Cl)c2)s1,66.6% (inactive)
10,O=C(/C=C/c1ccc(Cl)s1)c1ccc(Cl)s1,84.5% (inactive)
11,O=C(NNc1ccccc1)C1CCCN1 (stereo not given),64.5% (inactive)
12,CN(C)c1ccc2nc3ccc(=O)cc-3sc2c1,2.9% (active)
13,O=C(/C=C/c1ccc(F)cc1)Nc1ncc(Cc2ccc(F)cc2)s1,64.3% (inactive)
14,COc1cc(/C=C(/c2ccccc2)[N+](=O)[O-])c(OC)c2c1OCO2,-25.9% (active)
15,CC/C(=C(/c1ccc(O)cc1)c1ccc(OCCN2CCCCCC2)cc1)c1ccc(Cl)cc1,87.4% (inactive)
16,CCCCCCCCCCCCCCCC[N+](C)(C)CCN(Cc1ccc(OC)cc1)c1ncccn1,-8.05% (active) and 31.3% (inactive)
17,O=C(CN1C(=O)S/C(=C\C(Cl)=C\c2ccccc2)C1=O)NC1C=CS(=O)(=O)C1 (stereo not given),39.4% (inactive)
18,Cc1cc(N2CCCCC2)nc(NCc2cc(Nc3ccnc4cc(Cl)ccc34)ccc2F)n1,-4.79% (active)
19,Cc1ccc(-c2nc3nc(-c4ccccc4)nc(N4CCCNCC4)c3o2)cc1,-52.3% (active)

# Same assay, conditions: 30 µM
row,SMILES,growth
1,CN(C)CCNc1ncc(F)c(-c2cnc3cc(-c4cnn(C)c4)ccn23)n1,38.6% (inactive)

# From PubChem BioAssay (NCI)
